Data: PubChem BioAssay AID2501 (Southern Research Specialized Biocontainment Screening …, 2010)
About 1,200 (55%) of roughly 2,200 compounds were called active. No cut-off is given here; in the data, nearly all actives have IC50 up to about 92 µM. The set was probably picked from earlier hits. This is one part of the list.

test: counter assay for TAg ATPase ADP read-out – biochemical, ADP-Hunter, fluorescence, counter-screen (AID 2501); settings: series mostly up to 100 µM;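 note: purified T antigen ATPase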;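 for inhibition: 0% = enzyme with vehicle and 100% = reference inhibitor wells; higher means more inhibition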

SMILES | IC50 | inhibition
Cc1nnc(SCc2ccccc2)n1CC1CCCO1 (centres undefined) | 70.8 µM (active) | 
CC[C@H](C)/C=C/C1=CC2=C(Cl)C(=O)[C@@]3(C)OC(=O)C(C(=O)[C@H](C)[C@@H](C)O)=C3C2=CO1 | inactive | 
CC(C)(C)NC(=O)COC(=O)c1cc(F)c(F)cc1Cl | inactive | 
NNc1nc(-c2ccccc2)nc(-c2ccccc2)c1Br | inactive | 
COc1cc(/C=N/NC(=O)c2nc(C)cc(C)n2)ccc1O | 2.74 µM (active) | 
Cc1cccc(C2c3[nH]c4ccccc4c3CCN2C(=O)c2nn(C)c(=O)c3ccccc23)n1 (centres undefined) | inactive | 
Cc1nonc1C1CCCN1C(=O)c1cc(COc2ccc(F)cc2F)on1 (centres undefined) | inactive | 
COc1cc(-c2nc3cnccn3c2Nc2ccccc2)ccc1O | 2.57 µM (active) | 
O=S(=O)(Nc1c(S(=O)(=O)c2ccccc2)c2nc3ccccc3nc2n1C1CCCCC1)c1ccccc1 | inactive | 
COc1ccc2c(c1)-c1nc(/N=C/c3ccc(O)c(OC)c3)sc1CC2 | 3.97 µM (active) | 
Cc1nc2ccc(NC(=O)c3cc([N+](=O)[O-])cc([N+](=O)[O-])c3Cl)cc2s1 | inactive | 
O=C(NCCO)c1ccc2nc(-c3ccco3)c(-c3ccco3)nc2c1 | inactive | 
Cc1ccc(CN2CCN(Cc3cn[nH]c3-c3cccc(F)c3)CC2CCO)o1 (centres undefined) | inactive | 
CNc1ccc(/C=C(\C#N)C(=O)Nc2ccccn2)cc1[N+](=O)[O-] | inactive | 
COCCCNC(=O)c1cc2cc3cc(OC)ccc3nc2o1 | inactive | 
Nc1ccc(OC(=O)Nc2ccc(O)cc2)cc1 | 3.47 µM (active) | 
COc1ccc(NC(=O)c2sc(=S)[nH]c2N)cc1 | 8.22 µM (active) | 
COc1ccc(NC(=O)c2c(Cl)cnn2C)c(C)c1 | inactive | 
COc1ccc(Nc2ccc(OC)cc2)cc1 | 11.3 µM (active) | 
Cc1ccccc1CN(C)C(=O)COC(=O)CSc1ccc([N+](=O)[O-])cc1 | inactive | 
CCn1c(SCC(=O)Nc2cccc(C(C)=O)c2)nnc1C(C)C | inactive | 
CNC(=S)NNC(=O)c1cc(C(C)(C)C)nn1Cc1ccc(F)cc1 |  | 26.2% [at 50 µM] (inactive)
CN(C)c1ccc(C(=O)c2ccc(N(C)C)c(N)c2)cc1N | 4.76 µM (active) | 

SMILES | IC50 | inhibition
Cc1coc2c1C(=O)C(=O)c1c-2ccc2c(C)cccc12 | inactive | 
O=C(NCC1CCCO1)c1ccc2c(c1)N(Cc1ccc(F)cc1)CCS2 (centres undefined) | inactive | 
CN(C)c1ccc(NC(=O)CSc2nc3c(c(=O)[nH]2)CCCC3)cc1 | 2.47 µM (active) | 
Oc1ccc(/C=N/N=C/c2ccc(O)c(O)c2)cc1O | 2.99 µM (active) | 
N#C/C(=C\c1ccc(N2CCOCC2)o1)C(=O)Nc1ccc(O)cc1 | 1.66 µM (active) | 
COc1cccc2sc(Nc3nnc(-c4cccs4)o3)nc12 | inactive | 
CC(C)CC(NC(=O)CC12CC3CC(CC(C3)C1)C2)C(=O)NC1=NCCS1 (centres undefined) | inactive | 
COc1cc(/C=N/NC(=S)NCCN2CCOCC2)ccc1O | 2.37 µM (active) | 
Nc1ccc2nc(CCCCCCc3nc4ccc(N)cc4[nH]3)[nH]c2c1 | 2.36 µM (active) | 
O=C(CSc1nc2ccccc2o1)N/N=C/c1ccc(O)c(O)c1 | 7.74 µM (active) | 
O=S(=O)(O)c1cc(O)c2c(O)c(N=Nc3cc(Cl)ccc3O)c(S(=O)(=O)O)cc2c1 | 81.2 µM (active) | 
CCn1c(SCC(=O)Nc2ccc(N(C)C)cc2)nnc1C1CC1 | 5.16 µM (active) | 
Cc1cc(C)c2c(=O)n(CC(=O)N3CCC(N4CCCCC4)CC3)sc2n1 | inactive | 
O=C(/C=C/c1ccco1)NCC1OCCc2ccccc21 (centres undefined) | inactive | 
COc1ccc(S(=O)(=O)N2CCC(NC(=O)c3ccccc3)CC2)cc1 | inactive | 
COc1cccc([C@H](O)Cn2cc(-c3ccc(CON=C(C)C)cc3)nn2)c1 | inactive | 
CNC(=S)N1CCN(c2ccc(OC)cc2)CC1 | 8.87 µM (active) | 
CCOc1ccc(/C=C(\C#N)C(=O)NC2CC2)c(OCC)c1 | inactive | 
COc1cccc(N2CC(=O)Nc3c(oc4nc(-c5ccccc5)cc(C)c34)C2=O)c1 | inactive | 
C/C(=C/c1oc2ccc(O)cc2c1[N+](=O)[O-])N(C)C | 5.75 µM (active) | 
COc1cccc(C(=O)N(Cc2cc3cc(C)ccc3[nH]c2=O)C(C)C)c1 | inactive | 
COc1ccc(CNC(=S)N/N=C/c2ccc(O)c(OC)c2)cc1 | 7.64 µM (active) | 
CCOC(=O)c1c(NC(=O)/C=C/C(=O)O)sc(C)c1-c1ccc(C(C)(C)C)cc1 | inactive | 

SMILES | IC50 | inhibition
CCN(CC)c1ccc(/C=N/N2CCOCC2)cc1 | 4.08 µM (active) | 
Cc1cc(C(=O)NNC(=O)CN2C(=O)NC(C)(c3ccccc3)C2=O)c(C)o1 (centres undefined) | inactive | 
O=C(CNC(=O)c1ccccc1)OCc1ccc([N+](=O)[O-])cc1 | inactive | 
Oc1ccc(/C=N/Nc2cc(N3CCCC3)nc(N3CCCC3)n2)cc1O | 31.9 µM (active) | 
Oc1ccc(C=Nc2ccc(N3CCOCC3)cc2)c(O)c1 | 2.33 µM (active) | 
CC1=C(C#N)c2nc(N)c(C#N)c(C)c2/C1=C\c1ccc(OCC(=O)O)c(Cl)c1 | 95.7 µM (active) | 
CCOC(=O)N1[C@@H]2C=C(C)[C@@H]2[C@@H]2[C@@H](C)C(=O)N21 | inactive | 
CCc1c(C)nc2ncnn2c1N1CCCC(C(=O)Nc2cc(F)ccc2C)C1 (centres undefined) | inactive | 
Cc1c(NC(=O)CCC2CCCCC2)cc(C(=O)N2CCOCC2)cc1[N+](=O)[O-] | inactive | 
O=c1c2ccccc2nc(COc2ccccc2)n1/N=C/c1ccc(O)c(O)c1 | 12.1 µM (active) | 
CCOC(=O)c1ccc(S(=O)(=O)Nc2nc3cc(S(=O)(=O)NC4=NCCCCC4)ccc3s2)cc1 | inactive | 
O=C(CS(=O)(=O)c1ccccc1)c1cc2cc(F)ccc2oc1=O | inactive | 
COc1ccccc1CN1CC(C(=O)NCc2ncccc2C)CCC1=O (centres undefined) | inactive | 
c1ccc(-c2csc(NNC3=NCCCCC3)n2)cc1 | 13.6 µM (active) | 
O=C(COc1cccnc1[N+](=O)[O-])c1ccc(Cl)s1 | 39.2 µM (active) | 
COc1cc(/C=N/NC(=O)CNC(=O)c2ccco2)ccc1O | 2.71 µM (active) | 
O=C(NC(=S)Nc1cccc(S(=O)(=O)NC2=NCCC2)c1)c1cc(-c2ccco2)nc2ccccc12 | inactive | 
NNC(=O)c1sc2nc(N3CCOCC3)c3c(c2c1N)CCCC3 | 36.6 µM (active) | 
CCOC(=O)c1ccc(N/C=C/C(=O)C(C)(C)C)cc1 | inactive | 
CC1=NN(c2nc(-c3ccc(C#N)cc3)cs2)C(=O)C1 | inactive | 
Cc1ccc(C)c(-n2c3nc(=O)[nH]c(=O)c-3cc3cc([N+](=O)[O-])ccc32)c1 | inactive | 
O=C1NN(c2ccccc2)C(=O)/C1=C\c1coc2ccc(O)cc2c1=O | 10.7 µM (active) | 
Cc1cc(SCC(=O)N/N=C/c2ccc(O)c(O)c2)nc2ccccc12 | 5.75 µM (active) | 
